Measurements from PubChem BioAssay (NCATS).
Records with an inconclusive call do not appear. Active and inactive are the calls of the source. Calls come from the whole dose curve; as a rule, active = well fitted curve in the direction sought with a large enough effect; inconclusive = small, poorly fitted or top-dose-only effect, or another doubt; inactive = no such curve, though single readings can be large; an effect the other way counts as inactive or inconclusive.

Tests used:
CRL-7250 = normal cell line; experiment: Cytotoxic Profiling of Annotated Libraries Using Quantitative High-Throughput Screening (AID 1296008); conditions: Five cell lines viability, CellTiter-Glo ATP luminescence, 48-72 h; max response: active compounds read low; note: nearly all actives have a fitted effect of over 60% in size; for max response: % is set by controls: 0 for no effect and ±100 for the full control effect
In short: (§1)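 Compounds were pin-transferred onto cells and incubated 48 or 72 hr at 37 degree Celsius, 95% humidity. CellTiter-Glo was added, plates sat 10 min at room temperature, then ATP-coupled luminescence was imaged as the viability read-out.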

HEK293 = experiment: as above; conditions: Five cell lines viability, CellTiter-Glo ATP luminescence, 48-72 h; max response: active compounds read low
In short: as §1

HaCat [1] = experiment: as above; conditions: Five cell lines viability, CellTiter-Glo ATP luminescence, 48-72 h; max response: active compounds read low
In short: as §1

KB-3-1 = experiment: as above; conditions: Five cell lines viability, CellTiter-Glo ATP luminescence, 48-72 h; max response: active compounds read low
In short: as §1

NIH3T3 [2] = experiment: as above; conditions: Five cell lines viability, CellTiter-Glo ATP luminescence, 48-72 h; max response: active compounds read low
In short: as §1

HACAT [3] = experiment: qHTS assay to identify novel small-molecules to repurpose for Merkel cell carcinoma treatment (AID 1296009); conditions: MCC and control cell lines, CellTiter-Glo viability, 72 h; at 44.8 µM (top of the series) unless noted; note: nearly all actives have a fitted effect of over 60% in size
In short: (§2)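 qHTS format: cells treated with library compounds in DMSO across 8 (NPC) or 11 (MIPE) concentrations. Readout after 72 hr at 37 degree celsius was CellTiter-Glo luminescence.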

NIH3T3 [4] = experiment: as above; conditions: MCC and control cell lines, CellTiter-Glo viability, 72 h; at 44.8 µM (top of the series) unless noted
In short: as §2

C33A = experiment: Primary qHTS to identify gynecologic anti-cancer compounds using libraries of approved drugs and bioactive compounds (AID 1345084); conditions: Gynecologic cancer cell panel viability, ATPlite luminescence, 48 h; series mostly up to 57.5 µM; note: % is set by controls: 0 for no effect and ±100 for the full control effect; nearly all actives have a fitted effect of over 55% in size
In short: (§3)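 48 h compound exposure at 37 C, 5% CO2; five-point qHTS. ATPlite luminescence readout of cell ATP.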

CAOV3 = experiment: as above; conditions: Gynecologic cancer cell panel viability, ATPlite luminescence, 48 h; series mostly up to 57.5 µM
In short: as §3

CASKI = experiment: as above; conditions: Gynecologic cancer cell panel viability, ATPlite luminescence, 48 h; series mostly up to 57.5 µM
In short: as §3

Es-2 = experiment: as above; conditions: Gynecologic cancer cell panel viability, ATPlite luminescence, 48 h; series mostly up to 57.5 µM
In short: as §3

HeLa = experiment: as above; conditions: Gynecologic cancer cell panel viability, ATPlite luminescence, 48 h; series mostly up to 57.5 µM
In short: as §3

Hek293T = experiment: as above; conditions: Gynecologic cancer cell panel viability, ATPlite luminescence, 48 h, control line for the selectivity index; series mostly up to 57.5 µM
In short: as §3

JEG-3 = experiment: as above; conditions: Gynecologic cancer cell panel viability, ATPlite luminescence, 48 h; series mostly up to 57.5 µM
In short: as §3

OV90 = experiment: as above; conditions: Gynecologic cancer cell panel viability, ATPlite luminescence, 48 h; series mostly up to 57.5 µM
In short: as §3

PA-1 = experiment: as above; conditions: Gynecologic cancer cell panel viability, ATPlite luminescence, 48 h; series mostly up to 57.5 µM
In short: as §3

CC(C)c1cc2c(c(O)c1O)[C@@]13CCCC(C)(C)C1[C@@H](O)[C@@H]2OC3=O (stereo not given in full)
inactive: max response (CRL-7250) 4.77% | max response (HEK293) -8.48% | outcome (HaCat [1]) | max response (KB-3-1) 7.44% | outcome (NIH3T3 [2]) | outcome (HACAT [3]) | outcome (NIH3T3 [4]) | Potency (C33A) | Potency (CAOV3) | outcome (CASKI) | Potency (Es-2) | Potency (HeLa) | Potency (Hek293T) | Potency (JEG-3) | Potency (OV90) | Potency (PA-1)

COC(=O)C1=CO[C@@H](O[C@@H]2O[C@H](CO)[C@@H](O)[C@H](O)[C@H]2O)[C@@H]2C(C)CC(=O)[C@]12O (stereo not given in full)
inactive: max response (CRL-7250) 4.9% | max response (HEK293) -0.581% | outcome (HaCat [1]) | max response (KB-3-1) 1.82% | outcome (NIH3T3 [2]) | outcome (HACAT [3]) inactive [at 17.4 µM] | outcome (NIH3T3 [4]) inactive [at 17.4 µM] | Potency (C33A) | Potency (CAOV3) | outcome (CASKI) | Potency (Es-2) | Potency (HeLa) | Potency (Hek293T) | Potency (JEG-3) | Potency (OV90) | Potency (PA-1)

CC(C)(O)C1CC=C(C(=O)OC[C@H]2O[C@@H](Oc3cc(C(=O)O)cc(O)c3O)[C@H](O)[C@@H](O)[C@@H]2O)CC1 (stereo not given in full)
inactive: max response (CRL-7250) 1.76% | max response (HEK293) 3.21% | outcome (HaCat [1]) | outcome (KB-3-1) | outcome (NIH3T3 [2]) | outcome (HACAT [3]) inactive [at 17.4 µM] | outcome (NIH3T3 [4]) inactive [at 17.4 µM] | Potency (C33A) | Potency (CAOV3) | outcome (CASKI) | Potency (Es-2) | Potency (HeLa) | Potency (Hek293T) | Potency (JEG-3) | Potency (OV90) | Potency (PA-1)

Cc1c(Cc2ccc3ccccc3n2)c2cc(F)ccc2n1CC(=O)O
inactive: max response (CRL-7250) -9.45% | max response (HEK293) 0.378% | outcome (HaCat [1]) | max response (KB-3-1) 7.66% | outcome (NIH3T3 [2]) | outcome (HACAT [3]) | outcome (NIH3T3 [4]) | Potency (C33A) | Potency (CAOV3) | outcome (CASKI) | Potency (Es-2) | Potency (HeLa) | Potency (Hek293T) | Potency (JEG-3) | Potency (OV90) | Potency (PA-1)

COc1cc(CO)cc(OC)c1O[C@@H]1O[C@H](CO)[C@@H](O)[C@H](O)[C@H]1O
inactive: max response (CRL-7250) -11.4% | max response (HEK293) -2.97% | outcome (HaCat [1]) | max response (KB-3-1) 4.69% | outcome (NIH3T3 [2]) | outcome (HACAT [3]) | outcome (NIH3T3 [4]) | Potency (C33A) | Potency (CAOV3) | outcome (CASKI) | Potency (Es-2) | Potency (HeLa) | Potency (Hek293T) | Potency (JEG-3) | Potency (OV90) | Potency (PA-1)

COC(=O)C1=COC(O[C@@H]2O[C@H](CO)[C@@H](O)[C@H](O)[C@H]2O)/C(=C\COC(=O)/C=C/c2ccccc2)C1CC(=O)OCCc1ccc(O)cc1 (stereo not given in full)
inactive: max response (CRL-7250) -7.39% | max response (HEK293) -5.04% | outcome (HaCat [1]) | outcome (KB-3-1) | outcome (NIH3T3 [2]) | outcome (HACAT [3]) inactive [at 17.4 µM] | outcome (NIH3T3 [4]) inactive [at 17.4 µM] | Potency (C33A) | Potency (CAOV3) | outcome (CASKI) | Potency (Es-2) | Potency (HeLa) | Potency (Hek293T) | Potency (JEG-3) | Potency (OV90) | Potency (PA-1)

Cc1occc(=O)c1O[C@@H]1O[C@H](CO)[C@@H](O)[C@H](O)[C@H]1O
inactive: max response (CRL-7250) -1.36% | max response (HEK293) 2.23% | outcome (HaCat [1]) | outcome (KB-3-1) | outcome (NIH3T3 [2]) | outcome (HACAT [3]) | outcome (NIH3T3 [4]) | Potency (C33A) | Potency (CAOV3) | outcome (CASKI) | Potency (Es-2) | Potency (HeLa) | Potency (Hek293T) | Potency (JEG-3) | Potency (OV90) | Potency (PA-1)

C=C1CC2C3(C)C=CC(=O)OC(C)(C)C3CC(OC(C)=O)C2(C)C2C(=O)OC(C)C(=O)C12C (stereo not given)
inactive: max response (CRL-7250) -1.41% | max response (HEK293) -7.78% | outcome (HaCat [1]) | max response (KB-3-1) 1.96% | outcome (NIH3T3 [2]) | outcome (HACAT [3]) inactive [at 17.4 µM] | outcome (NIH3T3 [4]) inactive [at 17.4 µM] | Potency (C33A) | Potency (CAOV3) | outcome (CASKI) | Potency (Es-2) | Potency (HeLa) | Potency (Hek293T) | Potency (JEG-3) | Potency (OV90) | Potency (PA-1)

C[C@]1(OC(=O)/C=C/c2ccccc2)C[C@@H](O)[C@]2(O)C=CO[C@@H](O[C@@H]3O[C@H](CO)[C@@H](O)[C@H](O)[C@H]3O)[C@@H]21
inactive: max response (CRL-7250) -4.65% | max response (HEK293) 3.08% | outcome (HaCat [1]) | max response (KB-3-1) 8.76% | outcome (NIH3T3 [2]) | outcome (HACAT [3]) inactive [at 17.4 µM] | outcome (NIH3T3 [4]) inactive [at 17.4 µM] | Potency (C33A) | Potency (CAOV3) | outcome (CASKI) | Potency (Es-2) | Potency (HeLa) | Potency (Hek293T) | Potency (JEG-3) | Potency (OV90) | Potency (PA-1)

C/C=C/C=C/C(O)=C1/C(=O)[C@]2(C)C(=O)[C@@](C)(O)[C@H]1[C@H]([C@@]1(C)OC(=O)C(C)=C1O)[C@H]2C(=O)CC/C=C/C
inactive: outcome (CRL-7250) | max response (HEK293) -3.93% | outcome (HaCat [1]) | outcome (KB-3-1) | outcome (NIH3T3 [2]) | outcome (HACAT [3]) inactive [at 17.4 µM] | outcome (NIH3T3 [4]) inactive [at 17.4 µM] | Potency (C33A) | Potency (CAOV3) | outcome (CASKI) | Potency (Es-2) | Potency (HeLa) | Potency (Hek293T) | Potency (JEG-3) | Potency (OV90) | Potency (PA-1)
